The text below walks through data of ChEMBL document CHEMBL1961873, “Compounds: GSK PKIS; Assays: Nanosyn kinase panel” (2012).

One may read the inhibition as the relative decrease from the control value, in per cent.

The target in assay [1] is Protein kinase C gamma type (Homo sapiens) (UniProt P05129). The conditions noted are these: at 1 µM.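 Further: each value is an averaged percent inhibition of the enzyme.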
The target of assay [2] is T1, Protein kinase C iota type (Homo sapiens) (UniProt P41743).
T1 sequence (whole entry): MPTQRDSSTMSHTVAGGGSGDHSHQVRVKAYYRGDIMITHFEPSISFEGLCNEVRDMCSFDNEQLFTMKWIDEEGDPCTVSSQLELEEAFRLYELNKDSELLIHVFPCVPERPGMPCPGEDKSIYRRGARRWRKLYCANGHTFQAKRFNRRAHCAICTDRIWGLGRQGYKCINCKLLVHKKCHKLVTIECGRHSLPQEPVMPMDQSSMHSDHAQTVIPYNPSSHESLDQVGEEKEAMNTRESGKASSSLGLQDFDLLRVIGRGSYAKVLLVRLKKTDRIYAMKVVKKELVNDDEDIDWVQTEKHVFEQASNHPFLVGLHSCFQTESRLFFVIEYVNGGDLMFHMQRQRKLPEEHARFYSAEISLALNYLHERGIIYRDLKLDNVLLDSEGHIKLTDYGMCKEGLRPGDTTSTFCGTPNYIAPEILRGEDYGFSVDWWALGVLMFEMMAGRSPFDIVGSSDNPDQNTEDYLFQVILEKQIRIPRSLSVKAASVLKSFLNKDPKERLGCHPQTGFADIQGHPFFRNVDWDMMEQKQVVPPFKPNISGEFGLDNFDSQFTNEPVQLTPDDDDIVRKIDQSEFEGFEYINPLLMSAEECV
To be noted: at 0.1 µM.

The target in assay [3] is T1, Protein kinase C iota type (Homo sapiens). To be noted: at 1 µM.
Assay [4] addresses Protein kinase C theta type (Homo sapiens) (UniProt Q04759). The conditions noted are these: at 0.1 µM.
Assay [5] has the same target. The conditions noted are these: at 1 µM.
In assay [6] the target is Protein kinase C beta type (Homo sapiens) (UniProt P05771). The conditions noted are these: at 0.1 µM.
For assay [7] the target is unchanged. The conditions noted are these: at 1 µM.
Assay [8] deals with T2, Serine/threonine-protein kinase D1 (Homo sapiens) (UniProt Q15139).
T2 sequence (whole entry): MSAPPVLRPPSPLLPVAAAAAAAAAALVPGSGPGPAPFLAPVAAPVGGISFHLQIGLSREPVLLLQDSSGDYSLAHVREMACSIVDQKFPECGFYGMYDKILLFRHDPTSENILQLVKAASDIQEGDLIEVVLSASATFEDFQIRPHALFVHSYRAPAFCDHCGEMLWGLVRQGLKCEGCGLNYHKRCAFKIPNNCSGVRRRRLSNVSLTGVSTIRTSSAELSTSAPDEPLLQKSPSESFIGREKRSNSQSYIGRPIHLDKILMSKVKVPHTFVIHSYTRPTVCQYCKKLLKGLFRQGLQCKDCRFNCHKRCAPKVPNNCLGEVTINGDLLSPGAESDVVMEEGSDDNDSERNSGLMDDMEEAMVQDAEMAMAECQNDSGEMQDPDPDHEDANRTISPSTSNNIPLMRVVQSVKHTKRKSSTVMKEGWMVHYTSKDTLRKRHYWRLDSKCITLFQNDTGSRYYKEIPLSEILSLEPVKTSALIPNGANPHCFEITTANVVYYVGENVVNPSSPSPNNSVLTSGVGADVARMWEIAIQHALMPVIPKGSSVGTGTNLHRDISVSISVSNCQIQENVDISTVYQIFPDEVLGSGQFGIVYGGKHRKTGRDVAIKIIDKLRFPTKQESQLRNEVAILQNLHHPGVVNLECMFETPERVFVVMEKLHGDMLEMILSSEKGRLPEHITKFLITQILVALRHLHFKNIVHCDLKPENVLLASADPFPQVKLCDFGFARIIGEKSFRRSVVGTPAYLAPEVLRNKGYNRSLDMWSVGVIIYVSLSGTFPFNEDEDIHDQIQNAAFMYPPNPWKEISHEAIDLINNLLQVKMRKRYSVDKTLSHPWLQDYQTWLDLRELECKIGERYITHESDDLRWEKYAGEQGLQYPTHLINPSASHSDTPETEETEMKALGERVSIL
To be noted: at 0.1 µM.

Assay [9] deals with T2, Serine/threonine-protein kinase D1 (Homo sapiens). To be noted: at 1 µM.
Assay [10] concerns the target T3, Serine/threonine-protein kinase D2 (Homo sapiens) (UniProt Q9BZL6).
T3 sequence (whole entry): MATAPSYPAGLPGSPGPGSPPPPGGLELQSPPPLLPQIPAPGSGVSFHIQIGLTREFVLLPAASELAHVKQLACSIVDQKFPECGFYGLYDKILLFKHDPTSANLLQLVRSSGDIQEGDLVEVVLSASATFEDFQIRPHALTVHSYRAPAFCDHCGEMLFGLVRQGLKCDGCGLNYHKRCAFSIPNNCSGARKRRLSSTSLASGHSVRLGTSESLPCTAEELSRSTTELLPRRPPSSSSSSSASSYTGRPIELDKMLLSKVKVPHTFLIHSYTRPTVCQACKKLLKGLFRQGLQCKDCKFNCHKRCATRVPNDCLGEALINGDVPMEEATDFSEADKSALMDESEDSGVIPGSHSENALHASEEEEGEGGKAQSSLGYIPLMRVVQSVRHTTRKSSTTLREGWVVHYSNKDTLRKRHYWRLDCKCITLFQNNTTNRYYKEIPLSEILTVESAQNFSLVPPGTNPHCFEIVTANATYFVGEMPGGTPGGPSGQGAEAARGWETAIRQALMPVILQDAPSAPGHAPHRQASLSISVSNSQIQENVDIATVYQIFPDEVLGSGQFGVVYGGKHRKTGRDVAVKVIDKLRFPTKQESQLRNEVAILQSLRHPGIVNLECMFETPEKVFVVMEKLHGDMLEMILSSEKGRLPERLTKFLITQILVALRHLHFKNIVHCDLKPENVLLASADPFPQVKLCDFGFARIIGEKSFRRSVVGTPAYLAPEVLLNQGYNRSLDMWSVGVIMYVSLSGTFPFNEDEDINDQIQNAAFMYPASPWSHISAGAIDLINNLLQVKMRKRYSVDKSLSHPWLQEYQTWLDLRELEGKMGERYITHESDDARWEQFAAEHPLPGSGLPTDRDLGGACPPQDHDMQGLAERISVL
To be noted: at 0.1 µM.

In assay [11] the target is T3, Serine/threonine-protein kinase D2 (Homo sapiens). To be noted: at 1 µM.
Assay [12] has as its target T4, Serine/threonine-protein kinase D3 (Homo sapiens) (UniProt O94806).
T4 sequence (whole entry): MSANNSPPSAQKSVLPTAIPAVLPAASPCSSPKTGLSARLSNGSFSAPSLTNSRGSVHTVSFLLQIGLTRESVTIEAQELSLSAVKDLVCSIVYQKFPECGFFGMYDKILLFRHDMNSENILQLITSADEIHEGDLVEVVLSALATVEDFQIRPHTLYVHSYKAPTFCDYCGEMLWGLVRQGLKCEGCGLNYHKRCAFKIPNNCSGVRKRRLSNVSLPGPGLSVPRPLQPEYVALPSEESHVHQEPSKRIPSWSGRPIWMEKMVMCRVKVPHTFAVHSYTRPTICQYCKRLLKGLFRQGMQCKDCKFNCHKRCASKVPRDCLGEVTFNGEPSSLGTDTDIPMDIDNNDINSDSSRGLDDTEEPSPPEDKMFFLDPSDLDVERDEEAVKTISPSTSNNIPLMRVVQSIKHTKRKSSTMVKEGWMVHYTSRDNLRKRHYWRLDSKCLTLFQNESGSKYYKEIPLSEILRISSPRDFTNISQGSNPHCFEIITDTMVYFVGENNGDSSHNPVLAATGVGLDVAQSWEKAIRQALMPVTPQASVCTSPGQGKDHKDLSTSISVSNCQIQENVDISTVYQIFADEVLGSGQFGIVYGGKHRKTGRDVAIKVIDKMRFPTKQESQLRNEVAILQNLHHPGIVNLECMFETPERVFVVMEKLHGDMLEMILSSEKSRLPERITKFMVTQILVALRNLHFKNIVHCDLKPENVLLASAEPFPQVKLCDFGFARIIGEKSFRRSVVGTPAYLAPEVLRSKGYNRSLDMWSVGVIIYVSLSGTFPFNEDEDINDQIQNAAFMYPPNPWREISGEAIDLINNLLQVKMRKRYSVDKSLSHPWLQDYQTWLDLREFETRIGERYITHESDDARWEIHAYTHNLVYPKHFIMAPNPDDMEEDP
To be noted: at 0.1 µM.

The target in assay [13] is T4, Serine/threonine-protein kinase D3 (Homo sapiens). To be noted: at 1 µM.
In assay [14] the target is T5, cGMP-dependent protein kinase 1 (Homo sapiens) (UniProt Q13976).
T5 sequence (whole entry): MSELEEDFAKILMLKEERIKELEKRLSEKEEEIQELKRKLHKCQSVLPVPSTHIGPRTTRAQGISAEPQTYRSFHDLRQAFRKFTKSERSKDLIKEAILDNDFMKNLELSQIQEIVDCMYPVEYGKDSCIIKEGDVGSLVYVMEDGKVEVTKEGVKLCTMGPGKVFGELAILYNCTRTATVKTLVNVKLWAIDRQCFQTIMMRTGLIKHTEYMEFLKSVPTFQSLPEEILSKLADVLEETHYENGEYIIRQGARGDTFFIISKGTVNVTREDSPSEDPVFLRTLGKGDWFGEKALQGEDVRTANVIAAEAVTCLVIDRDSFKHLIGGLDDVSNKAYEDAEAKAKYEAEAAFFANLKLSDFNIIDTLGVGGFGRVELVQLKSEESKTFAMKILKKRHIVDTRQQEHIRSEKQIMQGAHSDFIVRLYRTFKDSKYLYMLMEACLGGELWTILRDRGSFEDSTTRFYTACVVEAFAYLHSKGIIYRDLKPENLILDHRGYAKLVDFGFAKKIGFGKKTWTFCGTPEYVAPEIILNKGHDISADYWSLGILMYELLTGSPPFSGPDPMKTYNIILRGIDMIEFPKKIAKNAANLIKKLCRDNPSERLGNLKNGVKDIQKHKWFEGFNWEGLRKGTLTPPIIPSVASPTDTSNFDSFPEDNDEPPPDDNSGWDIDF
The conditions noted are these: at 0.1 µM.

For assay [15], the target named is T5, cGMP-dependent protein kinase 1 (Homo sapiens). The conditions noted are these: at 1 µM.
For assay [16], the target named is T6, cGMP-dependent protein kinase 2 (Homo sapiens) (UniProt Q13237).
T6 sequence (whole entry): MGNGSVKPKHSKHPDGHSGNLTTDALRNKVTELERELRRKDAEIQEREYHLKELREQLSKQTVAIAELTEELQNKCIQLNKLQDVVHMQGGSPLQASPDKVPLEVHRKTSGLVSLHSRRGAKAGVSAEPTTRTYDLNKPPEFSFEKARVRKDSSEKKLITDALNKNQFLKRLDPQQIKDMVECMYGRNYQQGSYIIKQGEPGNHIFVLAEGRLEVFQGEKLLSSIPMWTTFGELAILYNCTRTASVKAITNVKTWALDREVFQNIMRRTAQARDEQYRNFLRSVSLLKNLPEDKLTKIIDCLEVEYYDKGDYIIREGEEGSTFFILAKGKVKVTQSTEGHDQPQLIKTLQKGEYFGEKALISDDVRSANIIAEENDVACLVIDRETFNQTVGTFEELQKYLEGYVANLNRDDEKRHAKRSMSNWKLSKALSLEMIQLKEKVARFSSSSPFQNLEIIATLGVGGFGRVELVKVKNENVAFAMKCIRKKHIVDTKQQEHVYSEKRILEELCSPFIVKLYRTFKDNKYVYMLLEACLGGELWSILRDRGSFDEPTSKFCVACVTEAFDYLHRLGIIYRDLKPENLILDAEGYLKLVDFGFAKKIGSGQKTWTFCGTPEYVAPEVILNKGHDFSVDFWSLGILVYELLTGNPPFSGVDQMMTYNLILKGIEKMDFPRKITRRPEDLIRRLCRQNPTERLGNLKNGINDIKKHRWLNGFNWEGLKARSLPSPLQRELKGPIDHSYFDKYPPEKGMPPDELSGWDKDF
To be noted: at 0.1 µM.

The target of assay [17] is T6, cGMP-dependent protein kinase 2 (Homo sapiens). To be noted: at 1 µM.
The target in assay [18] is T7, cAMP-dependent protein kinase catalytic subunit PRKX (Homo sapiens) (UniProt P51817).
T7 sequence (whole entry): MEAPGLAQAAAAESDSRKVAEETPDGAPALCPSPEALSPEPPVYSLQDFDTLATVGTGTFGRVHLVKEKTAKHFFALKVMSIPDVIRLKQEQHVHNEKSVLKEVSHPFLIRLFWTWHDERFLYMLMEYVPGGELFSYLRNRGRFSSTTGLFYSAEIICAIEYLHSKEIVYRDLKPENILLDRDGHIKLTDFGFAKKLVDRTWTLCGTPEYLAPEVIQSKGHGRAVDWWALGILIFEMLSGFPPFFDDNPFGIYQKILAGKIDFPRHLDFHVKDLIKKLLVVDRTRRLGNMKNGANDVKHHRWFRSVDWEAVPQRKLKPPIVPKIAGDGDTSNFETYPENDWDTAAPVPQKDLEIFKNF
To be noted: at 0.1 µM.

Assay [19] deals with T7, cAMP-dependent protein kinase catalytic subunit PRKX (Homo sapiens). To be noted: at 1 µM.
The target in assay [20] is Rho-associated protein kinase 1 (Homo sapiens) (UniProt Q13464). The conditions noted are these: at 0.1 µM.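 Further: values are mean percent inhibition of ROCK1.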
Sequence of Rho-associated protein kinase 1 (Homo sapiens) (Q13464 2-1354 limits assumed): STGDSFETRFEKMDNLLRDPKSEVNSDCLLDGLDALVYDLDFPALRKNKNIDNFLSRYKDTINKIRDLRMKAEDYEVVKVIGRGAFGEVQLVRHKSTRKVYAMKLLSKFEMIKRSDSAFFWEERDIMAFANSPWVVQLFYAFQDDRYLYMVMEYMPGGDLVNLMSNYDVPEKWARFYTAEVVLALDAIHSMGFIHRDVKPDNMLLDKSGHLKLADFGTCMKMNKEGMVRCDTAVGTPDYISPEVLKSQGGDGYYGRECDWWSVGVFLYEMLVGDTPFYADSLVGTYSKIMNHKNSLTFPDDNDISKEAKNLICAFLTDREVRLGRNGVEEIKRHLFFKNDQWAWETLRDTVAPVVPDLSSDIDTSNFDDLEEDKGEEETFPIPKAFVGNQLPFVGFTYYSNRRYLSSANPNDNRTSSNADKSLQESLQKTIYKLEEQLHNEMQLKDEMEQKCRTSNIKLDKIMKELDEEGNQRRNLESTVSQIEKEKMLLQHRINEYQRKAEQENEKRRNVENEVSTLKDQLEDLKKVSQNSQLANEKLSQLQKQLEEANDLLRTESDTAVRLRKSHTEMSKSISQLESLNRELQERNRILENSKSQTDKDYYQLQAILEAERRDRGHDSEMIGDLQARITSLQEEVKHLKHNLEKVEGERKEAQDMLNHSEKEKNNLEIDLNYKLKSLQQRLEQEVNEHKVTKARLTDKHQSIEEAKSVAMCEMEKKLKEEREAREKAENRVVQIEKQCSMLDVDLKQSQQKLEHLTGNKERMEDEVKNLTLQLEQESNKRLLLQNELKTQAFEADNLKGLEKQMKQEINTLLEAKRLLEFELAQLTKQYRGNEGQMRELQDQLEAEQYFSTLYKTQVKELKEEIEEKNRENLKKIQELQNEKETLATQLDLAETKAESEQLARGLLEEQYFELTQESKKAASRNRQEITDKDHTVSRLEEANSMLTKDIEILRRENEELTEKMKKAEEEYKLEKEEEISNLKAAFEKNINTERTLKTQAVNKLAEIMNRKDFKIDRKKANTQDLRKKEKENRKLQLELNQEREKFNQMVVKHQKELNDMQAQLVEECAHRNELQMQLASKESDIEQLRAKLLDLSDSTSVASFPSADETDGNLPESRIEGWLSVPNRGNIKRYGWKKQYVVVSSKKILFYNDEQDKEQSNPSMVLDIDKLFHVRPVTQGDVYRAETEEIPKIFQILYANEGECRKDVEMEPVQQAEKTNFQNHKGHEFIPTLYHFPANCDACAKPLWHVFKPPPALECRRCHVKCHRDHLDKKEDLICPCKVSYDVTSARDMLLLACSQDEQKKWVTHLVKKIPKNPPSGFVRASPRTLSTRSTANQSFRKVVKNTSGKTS

Sequence of Protein kinase C theta type (Homo sapiens) (Q04759 whole entry, looked up): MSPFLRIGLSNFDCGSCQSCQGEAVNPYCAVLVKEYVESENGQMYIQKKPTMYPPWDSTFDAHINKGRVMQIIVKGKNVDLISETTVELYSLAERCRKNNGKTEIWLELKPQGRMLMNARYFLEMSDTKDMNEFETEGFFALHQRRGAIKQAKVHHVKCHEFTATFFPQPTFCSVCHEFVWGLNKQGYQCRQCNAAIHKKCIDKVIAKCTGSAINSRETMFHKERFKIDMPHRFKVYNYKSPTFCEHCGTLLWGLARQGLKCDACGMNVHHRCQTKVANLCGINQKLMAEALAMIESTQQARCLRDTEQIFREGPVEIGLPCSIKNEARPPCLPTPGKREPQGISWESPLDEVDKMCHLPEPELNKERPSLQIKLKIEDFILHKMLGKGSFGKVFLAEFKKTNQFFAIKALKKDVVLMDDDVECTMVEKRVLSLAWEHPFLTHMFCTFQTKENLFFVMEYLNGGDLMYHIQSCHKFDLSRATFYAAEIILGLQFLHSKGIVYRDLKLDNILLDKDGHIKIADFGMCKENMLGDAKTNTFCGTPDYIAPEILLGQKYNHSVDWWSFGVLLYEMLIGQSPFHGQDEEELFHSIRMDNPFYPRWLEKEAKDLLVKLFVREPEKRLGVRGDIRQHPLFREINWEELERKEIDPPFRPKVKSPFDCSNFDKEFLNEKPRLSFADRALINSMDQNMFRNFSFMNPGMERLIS
Sequence of Protein kinase C beta type (Homo sapiens) (P05771 2-671 limits assumed): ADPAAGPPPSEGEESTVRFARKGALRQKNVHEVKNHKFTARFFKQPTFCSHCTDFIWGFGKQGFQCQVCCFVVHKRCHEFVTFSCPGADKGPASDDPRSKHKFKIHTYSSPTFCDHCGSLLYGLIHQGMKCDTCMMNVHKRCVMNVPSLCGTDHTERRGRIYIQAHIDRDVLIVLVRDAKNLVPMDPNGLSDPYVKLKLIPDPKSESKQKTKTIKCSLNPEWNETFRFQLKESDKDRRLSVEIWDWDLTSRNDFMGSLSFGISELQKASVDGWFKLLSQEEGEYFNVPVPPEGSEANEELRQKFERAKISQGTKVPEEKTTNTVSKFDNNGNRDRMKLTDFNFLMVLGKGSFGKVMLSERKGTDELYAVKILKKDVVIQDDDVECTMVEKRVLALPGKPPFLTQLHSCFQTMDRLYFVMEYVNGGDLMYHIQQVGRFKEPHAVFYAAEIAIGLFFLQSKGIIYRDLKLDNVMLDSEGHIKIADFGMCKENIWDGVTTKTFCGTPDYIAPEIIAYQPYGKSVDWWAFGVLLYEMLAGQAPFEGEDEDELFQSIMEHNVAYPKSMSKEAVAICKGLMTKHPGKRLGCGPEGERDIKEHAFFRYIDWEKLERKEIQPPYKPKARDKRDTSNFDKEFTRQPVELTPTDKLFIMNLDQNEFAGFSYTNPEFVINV

For `Cc1ccc(C(=O)NC(C)C)cc1-c1ccc(C(=O)NCC2CC2)cc1`, the inhibition in assay [1] is -2.88%; in [2], -0.44%; in [3], -0.8%; in assay [4] it was -1.25%; in assay [5], -1.29%; in assay [6] it was -0.65%. The inhibition in assay [7] was -0.9%; in assay [8] it was -3.39%; in assay [9] it was -3.57%; in assay [10] it was -1.97%; in assay [11] it was -0.88%; in assay [12] it was -3.09%. Further, the inhibition is -2.84% in [13]; -3.24% in assay [14]; -2.98% in assay [15]; -1.45% in assay [16]; -0.98% in [17]; -1.5% in assay [18]. Further, the results for the inhibition in assay [19] and in assay [20] were -1.51% and -1.38%, respectively.
Consider `CCc1nccc2c1nc(-c1nonc1N)n2CC`, for which the inhibition is -2.73% in assay [1]; -0.45% in assay [2]; 1.45% in assay [3]; -0.41% in assay [4]; 0.94% in [5]; 0.5% in [6]. Also, the inhibition in assay [7] turned out to be 1.81%; in assay [8], 1.12%; in assay [9], 2.3%; in assay [10], 1.51%; in assay [11] it was 3.17%; in assay [12], 1.43%. Further, the inhibition in assay [13] was 2.71%; in assay [14], 0.88%; in [15], 7.44%; in assay [16], 2.5%; in assay [17] it was 21.1%; in assay [18], -0.13%. Besides, the inhibition in assay [19] was -0.42%; in assay [20] it was 1.09%.
